Experimental data reported in PubChem BioAssay (NCI).
This is part of a sample that, as a whole, favours compounds with a hit. Of some 83,000 tested, about 20% had one in any assay.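 Growth was measured after 48 h exposure to one concentration of compound in 96-well plates. Values under 10 count as active.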 Unmarked numbers belong to inactive results. Active and inactive are the calls of the source.

Experiments:
Assay in all cases: NCI-60 one-dose screen, 48 h (100 = growth as untreated, 0 = no growth, -100 = all killed)
Conditions in all cases: 10 µM unless noted
BT-549 breast = tested on: BT-549 breast
MDA-MB-435 melanoma = tested on: MDA-MB-435 melanoma
HCT-116 colon = tested on: HCT-116 colon
HCC-2998 colon = tested on: HCC-2998 colon
KM12 colon = tested on: KM12 colon
MCF7 breast = tested on: MCF7 breast
SW-620 colon = tested on: SW-620 colon

CC(C)c1nc(N(C)S(C)(=O)=O)nc(-c2ccc(F)cc2)c1/C=C/[C@@H](O)C[C@@H](O)CC(=O)O
growth (BT-549 breast): 103%
growth (MDA-MB-435 melanoma): 109%
growth (HCT-116 colon): 98.2%
growth (HCC-2998 colon): 97.5%
growth (KM12 colon): 95.8%

COc1cc(OC)c2sc(-c3ccc(-n4cncc4-c4ccc(N)cc4)cc3)nc2c1
growth (BT-549 breast): 82.4%
growth (MDA-MB-435 melanoma): 62.9%
growth (MCF7 breast): 63.4%
growth (HCT-116 colon): 70.2%
growth (HCC-2998 colon): 96.2%
growth (KM12 colon): 64.1%

CCOC(Cc1c(N)[nH]c(=S)[nH]c1=O)OCC
growth (BT-549 breast): 102%
growth (SW-620 colon): 105%
growth (MCF7 breast): 96.8%
growth (HCT-116 colon): 103%
growth (HCC-2998 colon): 113%
growth (KM12 colon): 112%

CC1=C(C(=O)Nc2ccccc2)C(c2ccc3c(c2)OCCO3)NC(=O)N1 (stereo not drawn)
growth (BT-549 breast): 95.9%
growth (MDA-MB-435 melanoma): 102%
growth (MCF7 breast): 94.7%
growth (HCT-116 colon): 97.6%
growth (HCC-2998 colon): 103%
growth (KM12 colon): 100%

Cc1cc(O)c2c(c1)C[C@H]1[C@@H]3CC[C@H]4CC(=O)CC[C@]4(C)[C@H]3CC(=O)[C@]21C
growth (BT-549 breast): 91.4%
growth (SW-620 colon): 103%
growth (MCF7 breast): 95.6%
growth (HCT-116 colon): 77.1%
growth (HCC-2998 colon): 87.9%
growth (KM12 colon): 81.2%

COc1cc(C2NC(c3ccc(Cl)cc3)C(C)/C(=N/NC(N)=S)C2C)cc(OC)c1OC (stereo not drawn)
growth (BT-549 breast): 111%
growth (MDA-MB-435 melanoma): 107%
growth (MCF7 breast): 90.3%
growth (HCT-116 colon): 73.1%
growth (HCC-2998 colon): 126%
growth (KM12 colon): 88.6%

O=C(CCc1nnc(SCc2ccccc2)s1)c1nc2ccccc2[nH]1
growth (BT-549 breast): 108%
growth (MDA-MB-435 melanoma): 102%
growth (MCF7 breast): 92.1%
growth (HCT-116 colon): 95%
growth (HCC-2998 colon): 101%
growth (KM12 colon): 110%

CN(C)c1nc(-c2ccco2)n2nc(-c3ccco3)cc2n1
growth (BT-549 breast): 94.3%
growth (SW-620 colon): 93.4%
growth (MCF7 breast): 28.3%
growth (HCT-116 colon): 91.6%
growth (HCC-2998 colon): 88.5%
growth (KM12 colon): 61.3%

O=C(/C=C/c1ccccc1Cl)c1ccc(O)cc1
growth (BT-549 breast): 55.8%
growth (MDA-MB-435 melanoma): 25.1%
growth (MCF7 breast): 15%
growth (HCT-116 colon): 13.3%
growth (HCC-2998 colon): 113%
growth (KM12 colon): 6.77% (active)

Cn1cc(-c2csc(-c3cn(C)c4ncccc34)n2)c2cc(Br)cnc21
growth (BT-549 breast): 95.2%
growth (MDA-MB-435 melanoma): 55.2%
growth (MCF7 breast): 70.2%
growth (HCT-116 colon): 90.6%
growth (HCC-2998 colon): 98%
growth (KM12 colon): 83.1%

N#CCCN(CCO)c1ccccc1
growth (BT-549 breast): 91.7%
growth (SW-620 colon): 102%
growth (MCF7 breast): 93.6%
growth (HCT-116 colon): 100%
growth (HCC-2998 colon): 129%
growth (KM12 colon): 110%

Cc1cc(C)n2nc(SCC(=O)Nc3sc4c(c3C(N)=O)CCC4)nc2n1
growth (BT-549 breast): 99.6%
growth (SW-620 colon): 100%
growth (MCF7 breast): 107%
growth (HCT-116 colon): 97.2%
growth (HCC-2998 colon): 118%
growth (KM12 colon): 114%

c1ccc2cc(C[n+]3ccn(CCCCCCCn4cc[n+](Cc5ccc6ccccc6c5)c4)c3)ccc2c1
growth (BT-549 breast): 16.7%
growth (MDA-MB-435 melanoma): 32.7%
growth (MCF7 breast): 35.1%
growth (HCT-116 colon): 32.7%
growth (HCC-2998 colon): 49.3%
growth (KM12 colon): 28.7%

COC(=O)CCC1=C(C)C(C)=N/C1=C\c1[nH]c(-c2ccc[nH]2)cc1OC
growth (BT-549 breast): 29.2%
growth (MDA-MB-435 melanoma): -5.95% (active)
growth (MCF7 breast): 4.8% (active)
growth (HCT-116 colon): -59.8% (active)
growth (HCC-2998 colon): 12.5%
growth (KM12 colon): 12.7%

Cn1cc(-c2csc(-c3cn(C)c4ncccc34)n2)c2cccnc21
growth (BT-549 breast): 93.6%
growth (MDA-MB-435 melanoma): 75.8%
growth (MCF7 breast): 91.6%
growth (HCT-116 colon): 95%
growth (HCC-2998 colon): 99.2%
growth (KM12 colon): 96.4%

Nc1nc(SCC2(CCl)COC2)c2[nH]cnc2n1
growth (BT-549 breast): 91.2%
growth (MDA-MB-435 melanoma): 107%
growth (MCF7 breast): 86.4%
growth (HCT-116 colon): 105%
growth (HCC-2998 colon): 97.7%
growth (KM12 colon): 108%

CC(C)COCC(CN(Cc1ccccc1)c1ccccc1)N1CCCC1 (stereo not drawn)
growth (BT-549 breast): 62.2%
growth (MDA-MB-435 melanoma): 72.4%
growth (MCF7 breast): 45.8%
growth (HCT-116 colon): 36.7%
growth (HCC-2998 colon): 44.8%
growth (KM12 colon): 56.2%

COc1ccc(-c2cc(Cc3cccs3)c(=O)n(Cn3cncn3)n2)cc1
growth (BT-549 breast): 109%
growth (MDA-MB-435 melanoma): 106%
growth (MCF7 breast): 93.2%
growth (HCT-116 colon): 101%
growth (HCC-2998 colon): 108%
growth (KM12 colon): 108%

CCN(CC)c1ccc(C(O)C2=CC(=O)c3ccccc3C2=O)cc1 (stereo not drawn)
growth (BT-549 breast): 23.6%
growth (SW-620 colon): -42.7% (active)
growth (MCF7 breast): 9.53% (active)
growth (HCT-116 colon): -9.43% (active)
growth (HCC-2998 colon): -60.5% (active)
growth (KM12 colon): 1.59% (active)

O=C(CSCC(=O)N/N=C/c1ccccc1O)N/N=C\c1ccccc1O
growth (BT-549 breast): 1.06% (active)
growth (SW-620 colon): 39.3%
growth (MCF7 breast): 19.5%
growth (HCT-116 colon): 16.6%
growth (HCC-2998 colon): 30.1%
growth (KM12 colon): 37.3%

Nc1nc(SCc2ccccc2Cl)c(-c2ccccc2)c(SCc2ccccc2Cl)n1
growth (BT-549 breast): 113%
growth (SW-620 colon): 77.3%
growth (MCF7 breast): 78%
growth (HCT-116 colon): 82.2%
growth (HCC-2998 colon): 99%
growth (KM12 colon): 85.7%

CN(C(=O)c1ccccc1)N(C)C(=O)c1ccccc1
growth (BT-549 breast): 97%
growth (SW-620 colon): 106%
growth (MCF7 breast): 95.2%
growth (HCT-116 colon): 100%
growth (HCC-2998 colon): 116%
growth (KM12 colon): 113%

O=C(OCCBr)c1ccc(Cl)c([N+](=O)[O-])c1
growth (BT-549 breast): 107%
growth (SW-620 colon): 103%
growth (MCF7 breast): 44.7%
growth (HCT-116 colon): 92.4%
growth (HCC-2998 colon): 42.9%
growth (KM12 colon): 63.1%

COc1ccc2c(c1)C(=O)c1c-2c(OCCN(C)C)nc2cc(OC)ccc12
growth (BT-549 breast): 56.6%
growth (MCF7 breast): -50% (active)
growth (HCT-116 colon): -76% (active)
growth (HCC-2998 colon): -88.8% (active)
growth (KM12 colon): -37.4% (active)

Nc1ccc2c(c1)/C(=N/O)c1cc([N+](=O)[O-])ccc1-2
growth (BT-549 breast): 50.8%
growth (SW-620 colon): 13.1%
growth (MCF7 breast): 81.8%
growth (HCT-116 colon): 47.3%
growth (HCC-2998 colon): 103%
growth (KM12 colon): 64.8%
